Compound activity (PubChem)
SKOV3 invasion: blocks SKOV3ip1 adhesion and invasion in omental model; SKOV3ip1-GFP adhesion/invasion on 3D omental model, fluorescence; Potency, µM (top dose mostly 45.8 µM), inactives show at the highest dose activity change, negative = inhibition, hits mostly inhibitors; hit rate 0.1% among 46,000; AID 1963576;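 also: potency is read from the fitted curve at half-maximal effect; plate controls were DMSO wells for no effect and tomatine positive control wells for full effect; nearly all actives have a fitted effect of over 65% in size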
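Primary human omental fibroblast/mesothelial 3D culture pre-formed 48 h. SKOV3ip1-GFP cells added with compounds (0.36-46 umol/L), incubated 2 h RT/16 h 37 C, fixed; GFP cells quantified at 488/509 nm.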
GALC G270D act: raises human GALC G270D mutant activity in cells | P54803 | 145M-Twi-hGALC-G270D cells (Twitcher mouse brain line with human GALC G270D), HMU-beta-Gal fluorescence, 48 h | Potency, µM (highest dose often 57.5 µM), hits mostly activators | hit rate 0.1% among 45,000 | AID 1159614; also: potency is read from the fitted curve at half-maximal effect; 0% is about no effect; nearly all actives have a fitted effect of over 65% in size
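Mutant human GALC (G270D), stably expressed in a Twitcher mouse brain cell line lacking endogenous GALC, is measured in live-treated cells via 6-hexadecanoylamino-4-methylumbelliferyl-β-galactoside hydrolysis (0.1 mM final, pH 5.2) with fluorescent detection.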
NTMT1 inh: blocks human N-terminal methyltransferase 1 activity; Potency, µM (series often up to 114 µM), without a hit: at the highest dose activity change, negative = inhibition, actives largely listed as inhibitors; Q9BV86; hit rate 2.5% among 59,000; NTMT1 MTase-Glo SAH luminescence, purified enzyme; AID 1645870;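 also: potency is read from the fitted curve at half-maximal effect; plate controls were DMSO vehicle for no effect and no enzyme for full effect; nearly all actives have a fitted effect of over 65% in size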
Target sequence (Q9BV86 whole entry, looked up): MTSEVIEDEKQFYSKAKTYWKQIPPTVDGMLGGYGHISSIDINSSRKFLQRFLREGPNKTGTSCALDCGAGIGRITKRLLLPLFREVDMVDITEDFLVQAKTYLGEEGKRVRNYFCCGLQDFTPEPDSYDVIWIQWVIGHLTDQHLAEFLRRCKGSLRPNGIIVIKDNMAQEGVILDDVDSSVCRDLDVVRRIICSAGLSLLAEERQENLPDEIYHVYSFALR
p53null 39C tox: selectivity test: cytotoxicity in p53 null cells, nonpermissive temperature. H1299 p53-null (neo) cells, 39C, ATPlite viability, 24 h. Potency, µM (top dose mostly 46.1 µM), for the others: top-dose activity, negative = cell killing, hits mostly cytotoxic. hit rate 0.97% among 55,000. AID 904;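 also: potency is read from the fitted curve at half-maximal effect; 0% = DMSO only and -100% = full killing by 100 µM tamoxifen; nearly all actives have a fitted effect of over 50% in size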
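Luminescent ATP signal reported cell survival after H1299 lines (neo, p53 null; or p53 A138V) received up to 46 uM compound and 24 hr incubation at 39C.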
DRV1 agonist: GPR32 (DRV1) agonism, beta-arrestin recruitment | O75388 | CHO-K1 GPR32 beta-arrestin PathHunter luminescence, 90 min; zero percent set by DMSO-only wells | activation, % at 76.9 µM | hit rate 2.5% among 48,000 | AID 1346428;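 active = activation of at least 60% and not above a set upper limit, about 1 call in 100 departs from these limits; inconclusive = activation of 40% to 60%, or above that upper limit; inactive = activation under 40%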; also: 0% is about no effect
Target sequence (O75388 whole entry, looked up): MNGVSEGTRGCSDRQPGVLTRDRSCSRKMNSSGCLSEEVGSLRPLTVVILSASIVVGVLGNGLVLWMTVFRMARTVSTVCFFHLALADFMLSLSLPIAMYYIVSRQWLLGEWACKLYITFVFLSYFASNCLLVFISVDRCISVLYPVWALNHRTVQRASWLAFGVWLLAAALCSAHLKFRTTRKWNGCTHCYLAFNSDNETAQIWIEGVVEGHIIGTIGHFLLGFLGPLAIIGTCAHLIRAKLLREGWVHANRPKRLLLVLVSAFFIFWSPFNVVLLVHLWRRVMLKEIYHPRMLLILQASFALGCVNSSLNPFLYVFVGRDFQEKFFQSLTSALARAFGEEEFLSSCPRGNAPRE
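CHO-K1 cells stably expressing ProLink-tagged GPR32 and Enzyme Activator-tagged beta-arrestin were seeded at 2,500 cells/well overnight, exposed to compounds for 90 min at 37 °C, then read by beta-Gal complementation chemiluminescence after 1 h detection reagent.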
p53null 32C tox: selectivity test: cytotoxicity in p53 null cells, permissive temperature. H1299-neo p53 null cells, ATP luminescence, 24 h, 32C. Potency, µM (doses to about 46.1 µM), without a hit: top-dose activity change, negative = cytotoxicity, most hits filed as cytotoxic. hit rate 0.62% among 55,000. AID 903;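 also: potency is read from the fitted curve at half-maximal effect; 0% = DMSO only and -100% = full killing by 100 µM tamoxifen; nearly all actives have a fitted effect of over 55% in size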
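H1299-neo (p53-null) cells, 600/well, were pre-incubated overnight at 37C, then exposed to compounds at up to 46 uM for 24 hr at 32C. Viability was measured as ATP content by luminescence, and AC50 values came from Hill fits.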
* marks the source's active call; other numbers are inactive results; i = inactive; ? = inconclusive; . = no result given; ! = repeats disagree; [ ] = remark or other dose. This is a sample that favours compounds with a hit; in the whole collection about 4% have one here. Unless noted, calls follow the shape of the dose curve; as a rule, active = well fitted curve in the direction sought with a large enough effect; inconclusive = small, poorly fitted or top-dose-only effect, or another doubt; inactive = no such curve, though single readings can be large; an effect the other way counts as inactive or inconclusive.

SMILES | SKOV3 invasion | GALC G270D act | NTMT1 inh | p53null 39C tox | DRV1 agonist | p53null 32C tox
O=S(=O)(Nc1ccc(C2CCNCC2)cc1)c1ccc(NCc2cccc(Cl)c2O)cc1 | . | . | 22.4µM* | . | . | .
COc1cc(C(=O)NC2CCN(C)CC2)c(F)cc1Nc1ncc2c(n1)N(C1CCCC1)CC(F)(F)C(=O)N2C | . | . | 28.2µM* | . | . | .
COc1cc(C(=O)OC[C@H]2O[C@@H](Oc3ccccc3/C=C/C(=O)O)[C@H](O)[C@@H](O)[C@@H]2O)cc(OC)c1OC | . | . | 1.0%[29.8 µM] | . | . | .
CC(O)(C#Cc1ccc2c(c1)N(c1nc(N)ncc1Cl)CC2)c1nccs1 (stereo unspecified) | 15.9% | . | 35.5µM* | . | . | .
CC1CCN(c2ccc(-c3cccc(NS(=O)(=O)c4ccc(F)cc4F)c3)nn2)CC1 | 1.0% | . | . | 10µM* | -0.3 | 10µM*
Cc1ccc(NS(=O)(=O)c2cc3c(cc2NCCO)NC(=O)CC3)cc1C | . | . | 17.8% | . | . | .
COc1c2c(c(C)c3c1C(=O)OC3)OC1(C)CC(O)C34OC(OC)(CC(O)C3(C)C1C2)OC4(C)C (stereo unspecified) | . | . | 7.8%[29.8 µM] | . | . | .
COc1cc2nc(Nc3ccc(C)c(C)c3)nc(N)c2cc1OC | ? | i | ? | 31.6µM* | 82.9* | ?
C/C=C1\NC(=O)[C@H]2CSSCC/C=C\[C@H](CC(=O)N[C@H](C(C)C)C(=O)N2)OC(=O)[C@H](C(C)C)NC1=O | . | . | -4.3% | . | . | .
Cc1ccc(-n2ccnc(NCCc3ccccc3)c2=O)cc1C | i | i | 19.2% | 12.1% | 15.9 | ?
Cc1ccc(NC(=O)Nc2cc(C(F)(F)F)ccc2F)cc1Nc1ccc2c(c1)NC(=O)/C2=C\c1ccc[nH]1 | . | . | -12.5% | . | . | .
COc1cc(NC(=O)c2cc(Cl)c(OC)c(Cl)c2)ccc1NC(=O)c1cc2ccccc2o1 | 1.3% | i | -2.9% | -16.7% | 2.2 | 2.0%
Cc1cccc(NC(=O)CSc2nc3ccc(NC(=O)c4ccccc4)cc3s2)c1 | -23.8% | i | 3.1% | -27.3% | 60.2* | -4.9%
COc1ccc(S(=O)(=O)Cc2ccc(C(=O)NC3CCCCC3)o2)cc1 | 1.6% | i | ? | -9.6% | 89.3* | 8.4%
C[N+]1(CC2COC(c3ccccc3)(C3CCCCC3)O2)CCCCC1 (stereo unspecified) | . | i | 15.8µM* | . | -9.1 | .
COc1ccc(NC(=O)Cn2cnc3ccc(S(=O)(=O)N4CCC(C)CC4)cc3c2=O)cc1OC | ? | i | -4.7% | . | 112.9* | .
CC(=O)N1c2ccc(S(=O)(=O)NCC3CCC(C(=O)Nc4ccc(F)cc4)CC3)cc2CC1C (stereo unspecified) | -2.6% | i | 15.9% | 14.6% | 68.0* | 16.4%
O=C(O)c1cccc(S(=O)(=O)Nc2nccs2)c1 | . | . | -12.3% | . | . | .
CCN1CCN(c2csc3ccc(C)cc3c2=O)CC1 | 2.0% | i | -8.3% | 18.5% | -32.0 | -10.9%
COc1ccc(C(=O)C2CCN(CC(=O)N(Cc3nc4c(c(=O)[nH]3)COCC4)CC3CC3)CC2)cc1 | . | . | 15.9%[57.5 µM] | . | . | .
COc1ccc2nccc(C(=O)CC[C@@H]3CCN(CC#Cc4cc(F)cc(F)c4F)C[C@@H]3C(=O)O)c2c1 | . | . | -2.3%[57.5 µM] | . | . | .
NS(=O)(=O)c1ccc(NC(=O)CN2C(=O)COc3ccc(Cl)cc32)cc1 | 18.5% | i | ? | -16.9% | 92.8* | -3.1%
O=C(NCCN1CCCCC1)c1ccc(Cn2c(SCc3ccc(F)cc3)nc3cccnc32)cc1 | ? | i | ? | ? | -6.5 | 15.8µM*
Cc1c(-c2ccc(Cl)cc2)c(=O)oc2c(CN3CCCC3)c(O)ccc12 | i | 39.8µM* | -4.8% | 14.6% | 5.4 | -2.8%
O=C(c1ccc(OC(F)F)c(C#Cc2ccccn2)c1)N1Cc2cccnc2C1 | . | . | 2.2%[57.5 µM] | . | . | .
SMILES | SKOV3 invasion | GALC G270D act | NTMT1 inh | p53null 39C tox | DRV1 agonist | p53null 32C tox
O=C(CCNS(=O)(=O)c1ccc(Br)s1)Nc1ccc(Br)cc1 | -7.3% | i | 0.6% | -10.0% | 88.6* | -8.1%
C[C@@H](CO)Nc1cc2c(cc1[S+](=O)([O-])Nc1ccc(Cl)c(Cl)c1)CCC(=O)N2 | . | . | -4.1% | . | . | .
Cc1ccc(-c2ccc(=O)n(CC(=O)NCCc3ccncc3)n2)cc1 | . | . | 12.2% | . | . | .
CCC(=O)Oc1ccc(-c2nc3ccccc3c(=O)o2)cc1 | i | i | ? | ? | 38.8 | ?
C/C=C(/C)C(=O)O[C@@H]1C[C@@H](OC(=O)/C(C)=C\C)[C@@]2(C)C3C(=O)C=C(C)C2C3C1(C)C | . | . | 8.0%[29.8 µM] | . | . | .
CCc1ccc(N2CCn3c2nc2c3c(=O)n(Cc3c(F)cccc3Cl)c(=O)n2C)cc1 | -7.8% | i | 8.7% | 12.6µM* | -3.2 | 2.3%
COc1ccc(Cl)cc1NC(=O)CSc1nnc2[nH]c(=O)cc(-c3ccccc3)n12 | -3.1% | i | -19.2% | 9.6% | 11.6 | 2.51µM*
CCOc1ccc(OCc2ccc(C(=O)Nc3cc(OC)c(OC)c(OC)c3)o2)cc1 | -1.6% | i | -2.5% | -16.9% | 9.4 | -7.3%
CCN(CC)C(=O)c1ccc2c(c1)ncn2-c1cccc(C)c1 | . | . | 0.1% | . | . | .
Cc1ccc(-c2nc3ccccn3c2Nc2ccc3c(c2)OCCO3)o1 | -5.8% | i | 15.8µM* | -26.5% | -3.5 | -2.0%
CCOC(=O)c1noc2ncn(CC(=O)Nc3ccc(C)c(F)c3)c(=O)c12 | 28.7% | i | 5.2% | -10.7% | 76.0* | -3.2%
Cc1ccc(-c2ccc(=O)n(CC(=O)N(C)C(C)c3ccco3)n2)cc1 (stereo unspecified) | . | . | -28.2% | . | . | .
COc1cc2nc(Nc3cccc(C)c3)nc(N)c2cc1OC | ? | i | ? | ? | 10.0 | ?
CN(C)CCNC(=O)c1ccc(Cn2c(SCc3ccc(F)cc3)nc3cccnc32)cc1 | -17.0% | i | ? | -10.0% | 0.6 | -10.8%
CCN(CC)c1ccc(-c2nc(-c3ccccn3)no2)cc1[N+](=O)[O-] | 0.5% | i | ? | -1.1% | 10.2 | -7.2%
Cc1ccccc1Nc1nn2c(=O)c3ccc(C(=O)NCc4cccs4)cc3nc2s1 | i | i | -1.2% | 1.4% | -6.9 | ?
